Reference: PubChem BioAssay AID1794842 (National Center for Advancing Translational Sciences (NCATS), 2023)
Hit rate of the full screen: of about 2,800 compounds, fewer than 10 were called active. The call rests on the fitted dose curve; in most records, active means well fitted curve in the direction sought with a large enough effect; inconclusive means small, poorly fitted or top-dose-only effect, or another doubt; inactive means no such curve, though single readings can be large or run the other way. Only a sample is shown.

These compounds were tested against Metallo-beta-lactamase type 2 (Klebsiella pneumoniae) (UniProt C7C422) (assay: qHTS to identify inhibitors of the New Delhi Metallo-beta-lactamase (NDM): Meropenem screen against the machine-based learning selections.). Conditions: Purified NDM-1, meropenem hydrolysis, absorbance 300 nm; series mostly up to 38.4 µM.
Metallo-beta-lactamase type 2 (Klebsiella pneumoniae), sequence (C7C422 whole entry, looked up): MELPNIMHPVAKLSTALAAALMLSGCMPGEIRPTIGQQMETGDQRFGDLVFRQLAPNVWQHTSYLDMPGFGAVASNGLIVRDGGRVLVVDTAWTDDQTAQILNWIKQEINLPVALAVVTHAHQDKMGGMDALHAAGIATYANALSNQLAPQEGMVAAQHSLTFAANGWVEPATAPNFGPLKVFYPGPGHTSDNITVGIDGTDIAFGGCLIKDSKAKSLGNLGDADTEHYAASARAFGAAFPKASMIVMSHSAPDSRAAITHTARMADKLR
Excerpt: Assay Submitter (PI): James Inglese Ph.D., Patricia Dranchak Ph.D., Mahesh Aitha Ph.D. Assay Development and Screening Technology Laboratory (ADST) National Center for Advancing Translational Sciences (NCATS), Rockville, MD National Institute of Health (NIH), Bethesda, Maryland The metallo-beta-lactamases (MBL) are a main antibiotic resistance mechanism evolved by bacteria. There is an urgent clinical need for MBL inhibitors to mitigate this growing threat. To support a machine-based learning study, qHTS has been used to experimentally test inhibitors identified by prediction tools.
PROTOCOL TABLE (as described by Inglese et al., 2007) SEQUENCE No. (e.g., 1, 2, 3, etc.); […] (e.g., enzyme, Incubation, Reagent, etc.); VALUE; DESCRIPTION Primary Screen 1; NDM-1; 4 uL of 3 nM enzyme [2 nM final] in 50 mM HEPES (pH 7.0), 1 uM […], 0.01% Tween20; Use BioRaptr to dispense into two sets of Aurora black, clear bottom high base 1536-well plates 2; Compounds; 23 nL; Use Pin Tool (Wako) to transfer DMSO control and library compounds in DMSO 3; Incubate; >30 min 4a; Reagent; 2 uL of 50 uM nitrocefin [16.7 uM final] to one set of assay plates 4b; Reagent; 2 uL of 150 uM meropenem [50 uM final] to second set of assay plates 5a; Incubate; 15 min 5b; Incubate; 30 min 6a; Detector; Absorbance at 485 nm (bandwidth = 5 nm, 25 flashes/well) on Tecan Infinity 6b; Detector; Absorbance at 300 nm (bandwidth = 5 nm, 25 flashes/well) on Tecan Infinity NOTES (numbers refer to sequence above) 1; Column 1 of each plate received assay buffer without enzyme and columns 2-48 received enzyme for a final assay concentration of 2 nM. 2; Control plate contained DMSO in columns 1, 2, 3, and 4. 3; Compound interaction with enzyme. 4; Nitrocefin and meropenem substrates were prepared in the same assay buffer as step 1 for a final assay concentration of 16.7 uM and 50 uM, respectively, and added to all wells across respective sets of assay plates. 5; Default reader settings were applied for absorbance read at 485 nm (nitrocefin) or 300 nm (meropenem), bandwidth = 5 nm, 25 flashes/well. References: Inglese J, Shamu CE, Guy RK. 2007. Reporting data from high-throughput screening of small-molecule libraries. Nat Chem Biol. doi:10.1038/nchembio0807-438 Yasgar A, Shinn P, Jadhav A, Auld D, Michael S, Zheng W, Austin CP, Inglese J, Simeonov A. 2008. Compound Management for Quantitative High-Throughput Screening. J Lab Autom 13:79 - 89. doi:10.1016/j.jala.2007.12.004

outcome, inactive:
C[C@@H](NS(=O)(=O)c1ccccc1)c1onc(-c2cccnc2)c1C(=O)O
C#CCN(C)CC[C@@H]1CC[C@H](O)[C@@H](C(=O)N(C)Cc2ccccc2)O1
COCc1cc(C[C@@H]2CC[C@H](O)[C@@H](CNC(=O)C(C)(C)C)O2)no1
O=C(NC[C@H]1Cn2c(-c3ccccc3)cnc2CO1)C1CCOCC1
O=C(NCc1ccccc1)O[C@H]1COCCN(c2nc3ccccc3o2)C1
O=C(Cc1ccccc1)Nc1ccc([C@@H](O)[C@H]2COCC(=O)N2CC2CC2)cc1
CC[C@@]1(C(=O)O)C[C@H](C(=O)NC(CO)CO)[C@H](c2ccc(OC)cc2)N1C
O=C(CN1CC2CC(C1)[C@H]1CCCC(=O)N1C2)NCc1cc(F)ccc1F (some centres not stated)
NCCn1cc(C(=O)NCC(O)c2ccccc2C(F)(F)F)nn1 (configuration not stated)
C[C@@H](NC(=O)c1cccs1)c1onc(-c2ccc(F)cc2)c1C(=O)O
O=[N+]([O-])c1cccc(-c2noc([C@@H]3C[C@@H](O)CN3Cc3ccccc3)n2)c1
CC(C)c1noc(-c2cccn3c(CNC(=O)c4cccc5[nH]ccc45)nnc23)n1
CN(C)c1nccnc1OC1CCN(C(=O)CCCc2ccccc2)C1 (configuration not stated)
Cc1cc(C(=O)NCCc2csc(-c3cccnc3)n2)cc(S(N)(=O)=O)c1C
CC1(C)[C@H](Cc2cc(CCO)on2)C[C@@H]1N(S(C)(=O)=O)S(C)(=O)=O
CC(C)CCN1CCNC(=O)C1CC(=O)N(Cc1nccs1)C1CC1 (configuration not stated)
Cn1c(CN2CCOCC2)nnc1C1CCN(c2ncccc2C#N)CC1
CCCCNC(=O)c1cccc(CN2C(=O)CC(c3ccccc3C)C(C(=O)OCC)=C2C)c1 (configuration not stated)
Cn1cnc2cc(-c3ccc(CO)cc3)cc(C(=O)NCc3cccnc3)c21
Cc1cc(F)ccc1OC1CN(Cc2ccc(F)cc2)C1
COc1ccc(-c2noc([C@@H]3Cc4nc[nH]c4CN3Cc3ccc(NC(C)=O)cc3)n2)cc1
CC1(C)C[C@H](NC(=O)c2ccccc2)[C@@]2(CCC(=O)NCCN3CCOCC3)CC[C@](C)(O)C[C@@H]12
CC(C)(C)c1ccc(C(=O)Nc2nc3c(s2)C[C@@H]2[C@](C)(CO)[C@H](O)CC[C@@]2(C)[C@@H]3CC(=O)NC2CC2)cc1
O=C(COc1ccccc1Cl)N1CCCC(O)(CN2CCCC2)C1 (configuration not stated)
COCC(=O)NC[C@@H]1C=C(C)[C@H](CC(=O)Nc2ccccn2)C[C@H]1C(C)C
Cc1cnccc1N1CCCN(C(=O)c2cccc(C3CCCNC3)c2)CC1 (configuration not stated)
COC(=O)[C@@H]1Cc2ncn(C)c2CN1C(=O)c1ccc(-c2ccccc2)cc1
NC(=O)[C@H](Cc1cccs1)NC(=O)C1=C[C@@H](NC(=O)c2ccc(F)c(Cl)c2)[C@@H](O)[C@H](O)C1
COc1ccc(CN2CCNc3cc(Nc4cccnc4)ncc3C2)cc1O
CN1C[C@H](NCc2cccc(Cl)c2)CCC[C@@H](C(=O)NC2CC2)CC1=O
COc1ccc(CCC(=O)N2CCC(N3CC4CC(C3)[C@H]3CCCC(=O)N3C4)CC2)cc1 (some centres not stated)
COC[C@H]1CCCN1C(=O)C[C@@H]1O[C@H](CNS(C)(=O)=O)[C@@H](O)[C@H]1O
CN[C@@H](CO)C(=O)NCc1nc(-c2cccc(F)c2)c(-c2ccccn2)[nH]1
COc1ccc(-c2nc3ccncc3[nH]2)cc1
CC(=O)N1CCC(N[C@H]2CC(C)(C)[C@@H]3C[C@@](C)(O)CC[C@]23CCC(=O)NCCN2CCOCC2)CC1
CC(O)CNS(=O)(=O)c1cccc(C(=O)Nc2cccc3c2CCC3)c1 (configuration not stated)
COCCN1C(=O)CCc2cc(NC(=O)c3ccc(C)c(C)c3)ccc21
OC[C@H]1CCN(c2ccnc3c(C(F)(F)F)cccc23)C[C@H]1O
CC1CCN([C@@H]2[C@H](O)[C@H](CO)O[C@@H]2CNC(=O)c2ccccc2)CC1
CC(=O)N1CCC(N2C[C@@H]3OCC(=O)N[C@@H]3C2)CC1
NC(=O)c1cccc(-c2n[nH]c3c2CC(=O)N(CC2CCOCC2)C3)c1
O=c1c2nc(-c3cccc(O)c3)ccc2ncn1Cc1ccccn1
Cc1cc(C(=O)N[C@H]2[C@H](O)[C@H](O)C[C@@H]2c2cccnc2)no1
COc1ccc(F)c(CN2CCCC(O)(CN(C)Cc3cc(C)on3)C2=O)c1 (configuration not stated)
O=C(Nc1cccnc1)c1ccnc(-c2nnc3ccc(Nc4ccccc4)nn23)c1
CCc1nc2c(c(-c3ccc(Cl)cc3)n1)CCN(Cc1ccc(F)cc1)CC2
COCc1cn(C[C@H]2C[C@@H](NCc3nccs3)[C@H](O)[C@@H]2O)nn1
NC(=O)[C@H](Cc1cccs1)NC(=O)C1=C[C@@H](NC(=O)NC2CCCCC2)[C@@H](O)[C@H](O)C1
CC(C)C1CN(C(=O)c2ccccc2-c2ncc[nH]2)CCC(=O)N1CC1CC1 (configuration not stated)
COC(=O)[C@H]1CN(C(C)=O)CCN1C(C)=O
O=C(Cc1csc(-c2ccccc2)n1)N[C@H](c1ccccn1)C1CC(O)C1 (some centres not stated)
Cc1cn(CC(=O)NC2CCOC3(CCOCC3)C2)c(=O)[nH]c1=O (configuration not stated)
O=C1CN(C(=O)[C@H]2CN(Cc3ccccc3)C[C@H]2C(=O)O)CCN1
Cc1noc(C2CC3(CCN(C(=O)C4CCC4)CC3)CN2C)n1 (configuration not stated)
Cc1ncsc1CCC(=O)N[C@@H]1CCOC[C@H]1OCC(=O)O
Cc1cc2c(cc1C(=O)N[C@H](c1ccccn1)C1CC(O)C1)OCCO2 (some centres not stated)
Cc1ccn2c(C(=O)N3CCCC(c4[nH]ncc4-c4ccccc4)C3)nnc2n1 (configuration not stated)
c1cncc(Nc2cc3c(cn2)CN(Cc2ccsc2)CCN3)c1
CC[C@@]1(O)CCN(C(=O)c2cccc(CCC(C)(C)O)c2)C[C@H]1O
O=C(c1ccoc1)N1CCCC(CCc2ccc(F)c(F)c2)C1 (configuration not stated)
Cc1cc(C)c(CNC(=O)c2nc(-c3cccc(O)c3)cc3[nH]ccc23)c(=O)[nH]1
COc1ccc(C(=O)NC[C@H]2O[C@@H](CC(=O)N3CCN(c4ccccc4OC)CC3)[C@H](O)[C@@H]2O)cc1
COc1ccc(CN2C(=O)[C@@H]3C[C@@H](O)CN3C3(CN(C4CCC4)C3)C2=O)cc1
O=C(Cc1ccccc1Cl)N1CCC(Cc2nc(-c3ccc(F)cc3)no2)CC1
Cc1[nH]c2c(c1C(=O)N1CCCC(CCc3ccc(F)cc3)C1)C(=O)CCC2 (configuration not stated)
O=C(c1ccccc1Cl)N1CCC2(CC1)Cc1ccccc1NC2=O
Cc1ccc(C(=O)NC2CCN(c3cn[nH]c(=O)c3)CC2)cc1C
O=C(NC1CCCCC1)O[C@@H]1CO[C@H]2[C@@H]1OC[C@@H]2NS(=O)(=O)c1ccc(Cl)cc1
O=C(Nc1ccc(C2(C(=O)NCc3ccco3)CCCCC2)cc1)C1CC1
CN1Cc2ccc(NCc3ccccc3)nc2C(C)(C(=O)NCCc2cnc[nH]2)C1 (configuration not stated)
CN1c2cccnc2CN(Cc2cccc(Cl)c2)CC[C@H]1CO
COc1ccc2nc(C[C@@H]3C[C@@H](C(C)C)[C@H](CNC(=O)Nc4ccc(F)cc4)C=C3C)[nH]c2c1
COc1ccc(C(=O)N2C[C@@H]3OCC(=O)N(Cc4nccn4C)[C@@H]3C2)cc1
COc1ccccc1CN1CC(c2noc(-c3ccc(C)cc3C)n2)CC1=O (configuration not stated)
COc1ccccc1-c1ccc2ncc(Nc3cccc(N[S+](C)(=O)[O-])c3)n2n1
Cc1nccn1-c1ccccc1CNC1CCC2(CCNCC2)CC1
COC(=O)[C@H](NC(=O)[C@@H]1C[C@@H](NS(=O)(=O)c2cccc(C(F)(F)F)c2)CCN1C(=O)CCC(=O)O)C(C)C
C=CCNC(=O)[C@@H]1Cc2cn(Cc3ccncc3)c3cccc(c23)[C@H](CC(C)C)N1
COc1cccc(CN2C[C@@H]3C(C(=O)O)[C@@H]3C2)c1OCCn1ccnc1 (some centres not stated)
COC(=O)CO[C@@H]1CO[C@H]2[C@@H]1OC[C@@H]2NC(=O)Nc1cccc(C(F)(F)F)c1
c1cc(-c2n[nH]c(CNC3CCC4(CCNCC4)CC3)n2)ccn1
COCC(=O)N1CCc2nc(N(C)CCc3ccncc3)[nH]c(=O)c2CC1
O=C1CC(C(=O)O)C2(CCN(c3cc(C(=O)O)c4ccccc4n3)CC2)N1 (configuration not stated)
O=C1Nc2ccc(/C=C/c3ccccc3)cc2C(=O)N2CC[C@H](NS(=O)(=O)c3cccs3)[C@@H]12
COC(=O)c1ccc2nc(C[C@@H]3C[C@@H](C(C)C)[C@H](CNCc4ccccc4F)C=C3C)[nH]c2c1
CCCCc1cc(C[C@@H]2C[C@H](NC(=O)NCC)C2(C)C)no1
COCC(=O)N1CC[C@@H](CC(=O)O)[C@@H](CC2=NCCc3cc(OC)ccc32)C1
O=C(Nc1cccnc1)N1CCOC[C@H](Oc2ccccc2)C1
c1c(CC2CCCCC2)nnn1[C@H]1CO[C@H]2[C@@H]1OC[C@@H]2NCC1CCCCC1
O=C(Nc1ccc(F)cc1)N1C[C@@H]2OCC(=O)N(Cc3ccc(OC(F)(F)F)cc3)[C@@H]2C1
O=C(Nc1ccc(Oc2ccccc2)cc1)N[C@H]1CO[C@H]2[C@@H]1OC[C@H]2OC(=O)Nc1cccc(C(F)(F)F)c1
Cc1cc(C(=O)N[C@@H]2C[C@H](Cn3cc(C4CC4)nn3)[C@@H](O)[C@H]2O)no1
